Data as given in PubChem BioAssay (NCI).
This is part of a sample that, as a whole, favours compounds with a hit. Of some 83,000 tested, about 20% had one in any assay.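 The test compound was applied at a single concentration to cells in 96-well plates for 48 hours, and percent growth was recorded.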 Unmarked numbers belong to inactive results. The source made the active and inactive calls. Rule for the calls: active = growth percent below 10; inactive = the rest.

Tested on: MDA-MB-468 breast
Test: NCI-60 one-dose screen, 48 h (100 = growth as untreated, 0 = no growth, -100 = all killed)
Conditions: 10 µM unless noted

Q: With `C=C1C(=O)O[C@H]2[C@H]1CC/C(COC(=O)/C=C\C(=O)NCc1ccc(Cn3c(=O)sn(CCCCl)c3=O)cc1)=C\CC[C@@]1(C)O[C@@H]21` as the compound, how does the growth read?
A: Its growth is 40.3%.

Q: With `CC(O)CNC(Cc1ccccc1)c1ccc2c(c1)OCO2` (configuration not stated) as the compound, how does the growth read?
A: Its growth is 101%.

Q: Which growth does the source give for `C=C1C(=O)O[C@H]2[C@H]1CC/C(COC(=O)NCc1c[nH]c3ccccc13)=C\CC[C@@]1(C)O[C@@H]21` here?
A: Its growth is 48%.

Q: How did the growth turn out when `COc1cc(NC(=O)c2cncnc2Nc2ccc3c(ccn3Cc3cccc(F)c3)c2)cc(OC)c1` was run?
A: The growth was 42.8%.

Q: With `COc1cc(C[C@H]2COc3cc(O)cc(O)c3C2=O)ccc1O` as the compound, how does the growth read?
A: Its growth is 26.2%.

Q: Which growth does the source give for `C[C@H](C(=O)Nc1ccc(S(N)(=O)=O)cc1)S(=O)(=O)c1ccccc1` here?
A: Its growth is 102%.

Q: Which growth does the source give for `CNC(=O)c1cc(N2CCc3cc(NC(=O)Nc4ccc(N5CCOCC5)c(C(F)(F)F)c4)ccc32)ccn1` here?
A: The growth was 49.6%.

Q: For `C=C(C)[C@@H]1CC[C@]2(C(=O)N3CCN(C)CC3)CC[C@]3(C)[C@H](CC[C@@H]4[C@@]5(C)C/C(=C/c6ccncc6)[C@H](O)C(C)(C)[C@@H]5CC[C@]43C)[C@@H]12`, which growth is on record?
A: Its growth is -25.5% [100 µM] (active).

Q: `O=C(CCN1C(=O)/C(=C/c2ccc(O)cc2)SC1=S)Nc1ccccc1` was tested. Which growth did it give?
A: The growth was 100%.

Q: With `O=S(=O)(O)C(Nc1ccccc1)c1ccccc1` (configuration not stated) as the compound, how does the growth read?
A: Its growth is 92.7%.

Q: Which growth does the source give for `C=C1CCc2nc(SCC(=O)O)ccc2N1` here?
A: Its growth is 97.3%.

Q: With `COc1cnccc1-c1nc2ccc3[nH]ncc3c2c2c1CCCC2` as the compound, how does the growth read?
A: The growth was 39.6%.

Q: How did the growth turn out when `CCOC(=O)c1sc(-c2ccc(OS(=O)(=O)c3ccccc3[N+](=O)[O-])c(C=O)c2)nc1C` was run?
A: Its growth is 55.4%.

Q: For `Nc1ncn([C@@H]2O[C@H](CO)[C@@H](O)[C@H]2O)c(=O)n1`, which growth is on record?
A: Its growth is 33.2%.

Q: With `CN(C)CCOc1nc2c3cccnc3cc(-c3cccc(Cl)c3)c2c2ncccc12` as the compound, how does the growth read?
A: The growth was 2.18% (active).

Q: For `Nc1c2c(c(O)c3c1=C(CO)C=N3)=NCCS2=O` (configuration not stated), which growth is on record?
A: The growth was -79.6% (active).

Q: For `O=C1NCN(CCO)CN1`, which growth is on record?
A: The growth was 99.9%.

Q: With `Cn1c(NCCc2ccc(O)c(O)c2)nc2c1c(=O)n(Cc1ccc(Cl)cc1)c(=O)n2C` as the compound, how does the growth read?
A: Its growth is 19.4%.

Q: `Oc1c(CN2CCC(N3CCCCC3)CC2)cc(Cc2cc(CN3CCC(N4CCCCC4)CC3)c(O)c3ncccc23)c2cccnc12` was tested. Which growth did it give?
A: The growth was -39.2% (active).

Q: How did the growth turn out when `CCOC(=O)c1cc(/C(=N\O)c2cc(OC)c(OC)c(OC)c2)n2c(C)cccc12` was run?
A: The growth was 21.8%.

Q: For `O=C(Nc1cccnc1Nc1ccc(F)cc1)c1cn(Cc2cccc(Oc3ccccc3)c2)nn1`, which growth is on record?
A: The growth was 63.5%.

Q: Which growth does the source give for `COc1ccc(C2CC(c3cc(Cl)c(C)cc3OC)=NN2c2ccc(S(N)(=O)=O)cc2)cc1OC` (configuration not stated) here?
A: Its growth is 94.6%.

Q: `CC1(C)N=C(N)N=C(N)N1c1cccc(CCc2ccccc2)c1` was tested. Which growth did it give?
A: The growth was 16.6%.

Q: How did the growth turn out when `c1ccc2c(c1)nc(-n1ccnc1)c1nc3ccccc3n12` was run?
A: Its growth is 76%.

Q: How did the growth turn out when `c1ccc(CN2COc3c(ccc4c3OCN(Cc3ccccc3)C4)C2)cc1` was run?
A: The growth was 0.865% (active).

Q: How did the growth turn out when `CCn1nc(-c2ccccn2)c2cccnc2c1=S` was run?
A: Its growth is 48.8%.

Q: With `CCN1C(=S)N(CC)C2Nn3c(s/c(=C4\C(=O)N(C)c5ccccc54)c3=O)=NC21` (configuration not stated) as the compound, how does the growth read?
A: The growth was 11.7%.

Q: How did the growth turn out when `O=C1c2ccccc2C(=O)N1OCc1ccccc1` was run?
A: Its growth is 125%.

Q: For `CC(C)C(C#N)(C(C)C)C(C)C`, which growth is on record?
A: Its growth is 109%.

Q: With `COc1ccc(/C=c2\sc3n(c2=O)NC2C(N=3)N(C)C(=O)N2C)cc1` (configuration not stated) as the compound, how does the growth read?
A: The growth was 99%.

Q: For `COc1cc(OC)c(C(=O)/C=C/c2cc3c(cc2OCc2ccccc2)OC(C)(C)CC3)cc1CC=C(C)C`, which growth is on record?
A: The growth was 26.2%.

Q: `COc1ccc(Cl)cc1NC(=O)c1c(NC(=O)C(F)(F)C(F)(F)F)sc2c1CCCCC2` was tested. Which growth did it give?
A: The growth was -16.9% (active).

Q: How did the growth turn out when `CCN1CCN(C(=O)[C@]23CC[C@@H](C)[C@H](C)[C@@H]2C2=CC[C@@H]4[C@@]5(C)C/C(=C/c6ccncc6)C(=O)C(C)(C)[C@@H]5CC[C@@]4(C)[C@]2(C)CC3)CC1` was run?
A: Its growth is -1.64% (active).

Q: For `COc1cc2c(cc1OC)CC[N+](CCC[N+](C)(C)C)=C2`, which growth is on record?
A: The growth was 103%.

Q: How did the growth turn out when `COc1ccc(/C=C\C(=O)/C=C/c2ccc(OC)cc2)cc1` was run?
A: Its growth is 18.7%.

Q: For `Nc1nc(N)c2c(n1)NC(c1sc(Cl)nc1Cl)CC(c1ccccc1)=N2` (configuration not stated), which growth is on record?
A: Its growth is -2.14% (active).

Q: How did the growth turn out when `Nc1nc(-c2cccc([N+](=O)[O-])c2)c(N=Nc2ccccc2)s1` was run?
A: Its growth is 11.5%.
